# Measurements published in the supplement of paper PMC4022240.
# ± gives the standard deviation.
# Assays:
# Assay in all cases: peptide microarray binding signal (635 nm), min-max normalized on array (fraction of array maximum); higher = stronger binding
# [1] = target: T1, HaloTag-ATRX ADD domain (163-292)
# T1 chain: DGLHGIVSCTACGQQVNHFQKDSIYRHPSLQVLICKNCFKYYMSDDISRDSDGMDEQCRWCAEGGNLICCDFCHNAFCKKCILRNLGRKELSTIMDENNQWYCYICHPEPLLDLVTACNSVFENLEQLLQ
# Outline: (§1)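 Within each library, mean intensities of triplicate spots were min-max scaled to give the binding signal. The spots were histone 13-mer peptide–cellulose conjugates on nitrocellulose with a Cy3 tracer, blocked overnight at 4°C. They were then probed for 1 h at 4°C using biotin-labelled HaloTag reader fusions (10 nM to 1 μM) with streptavidin-Alexa Fluor 647 or rabbit histone antibodies (1:10,000 to 1:2,000) with anti-rabbit Alexa 647, and scanned at 635 nm for signal and 532 nm for misprints on an Axon GenePix 4000B.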
# [2] = target: HaloTag-ING2 PHD (mouse Ing2 200-280)
# Outline: as §1
# [3] = target: anti-H3K4me3 antibody ab8580
# Outline: as §1
# [4] = target: anti-H3K9me3 antibody ab8898
# Outline: as §1
# [5] = peptide region: H3 5-17, peptide modifications: H3S10ph H3K14me3, binder concentration: 1:2,000 dilution
# [6] = peptide region: H3 5-17, peptide modifications: H3S10ph H3K14me3, binder concentration: 1:10,000 dilution
# [7] = peptide region: H3 5-17, peptide modifications: H3S10ph H3T11ph, binder concentration: 1:2,000 dilution
# [8] = peptide region: H3 5-17, peptide modifications: H3S10ph H3T11ph, binder concentration: 1:10,000 dilution
# [9] = peptide region: H3 5-17, peptide modifications: H3S10ph, binder concentration: 1:2,000 dilution
# [10] = peptide region: H3 5-17, peptide modifications: H3S10ph, binder concentration: 1:10,000 dilution
# [11] = peptide region: H3 5-17, peptide modifications: H3T11ph H3K14ac, binder concentration: 1:2,000 dilution
# [12] = peptide region: H3 5-17, peptide modifications: H3T11ph H3K14ac, binder concentration: 1:10,000 dilution
# [13] = peptide region: H3 5-17, peptide modifications: H3T11ph H3K14me1, binder concentration: 1:2,000 dilution
# [14] = peptide region: H3 5-17, peptide modifications: H3T11ph H3K14me1, binder concentration: 1:10,000 dilution
# [15] = peptide region: H3 5-17, peptide modifications: H3T11ph H3K14me2, binder concentration: 1:2,000 dilution
# [16] = peptide region: H3 5-17, peptide modifications: H3T11ph H3K14me2, binder concentration: 1:10,000 dilution
# [17] = peptide region: H3 5-17, peptide modifications: H3T11ph H3K14me3, binder concentration: 1:2,000 dilution
# [18] = peptide region: H3 5-17, peptide modifications: H3T11ph H3K14me3, binder concentration: 1:10,000 dilution
# [19] = peptide region: H3 5-17, peptide modifications: H3T11ph, binder concentration: 1:2,000 dilution
# [20] = peptide region: H3 5-17, peptide modifications: H3T11ph, binder concentration: 1:10,000 dilution
# [21] = peptide region: H3 11-23, binder concentration: 1:2,000 dilution
# [22] = peptide region: H3 11-23, binder concentration: 1:10,000 dilution
# [23] = peptide region: H3 11-23, peptide modifications: H3K14ac H3K18ac, binder concentration: 1:2,000 dilution
# [24] = peptide region: H3 11-23, peptide modifications: H3K14ac H3K18ac, binder concentration: 1:10,000 dilution
binder,measurement,setting,value
QTARKSTGGKAPR [H3 5-17 Q T A R K Sph T G G Kme3 A P R],peptide microarray binding signal,"[1]; peptide region: H3 5-17, peptide modifications: H3S10ph H3K14me3, binder concentration: 50 nM",0.005486 ± 5.1e-05
same,peptide microarray binding signal,"[1]; peptide region: H3 5-17, peptide modifications: H3S10ph H3K14me3, binder concentration: 500 nM",0.0236 ± 0.0018
same,peptide microarray binding signal,"[2]; peptide region: H3 5-17, peptide modifications: H3S10ph H3K14me3, binder concentration: 10 nM",0.0113 ± 0.0025
same,peptide microarray binding signal,"[2]; peptide region: H3 5-17, peptide modifications: H3S10ph H3K14me3, binder concentration: 100 nM",0.014 ± 0.0073
same,peptide microarray binding signal,[3]; [5],0.0516 ± 0.0021
same,peptide microarray binding signal,[3]; [6],0.0433 ± 0.025
same,peptide microarray binding signal,[4]; [5],0.132 ± 0.038
same,peptide microarray binding signal,[4]; [6],0.0759 ± 0.013
QTARKSTGGKAPR [H3 5-17 Q T A R K Sph Tph G G K A P R],peptide microarray binding signal,"[1]; peptide region: H3 5-17, peptide modifications: H3S10ph H3T11ph, binder concentration: 50 nM",0.00295 ± 9.8e-05
same,peptide microarray binding signal,"[1]; peptide region: H3 5-17, peptide modifications: H3S10ph H3T11ph, binder concentration: 500 nM",0.00695 ± 0.00038
same,peptide microarray binding signal,"[2]; peptide region: H3 5-17, peptide modifications: H3S10ph H3T11ph, binder concentration: 10 nM",0.00346 ± 9.7e-05
same,peptide microarray binding signal,"[2]; peptide region: H3 5-17, peptide modifications: H3S10ph H3T11ph, binder concentration: 100 nM",0.016 ± 0.0014
same,peptide microarray binding signal,[3]; [7],0.000302 ± 3.1e-06
same,peptide microarray binding signal,[3]; [8],0.000285 ± 3.1e-06
same,peptide microarray binding signal,[4]; [7],0.00107 ± 0.00014
same,peptide microarray binding signal,[4]; [8],0.000461 ± 8.7e-06
QTARKSTGGKAPR [H3 5-17 Q T A R K Sph T G G K A P R],peptide microarray binding signal,"[1]; peptide region: H3 5-17, peptide modifications: H3S10ph, binder concentration: 50 nM",0.00589 ± 6.1e-05
same,peptide microarray binding signal,"[1]; peptide region: H3 5-17, peptide modifications: H3S10ph, binder concentration: 500 nM",0.0117 ± 0.0012
same,peptide microarray binding signal,"[2]; peptide region: H3 5-17, peptide modifications: H3S10ph, binder concentration: 10 nM",0.00955 ± 0.00078
same,peptide microarray binding signal,"[2]; peptide region: H3 5-17, peptide modifications: H3S10ph, binder concentration: 100 nM",0.0203 ± 0.002
same,peptide microarray binding signal,[3]; [9],0.00142 ± 0.0001
same,peptide microarray binding signal,[3]; [10],0.0024 ± 0.00015
same,peptide microarray binding signal,[4]; [9],0.000785 ± 1.3e-05
same,peptide microarray binding signal,[4]; [10],0.0011 ± 1.1e-05
QTARKSTGGKAPR [H3 5-17 Q T A R K S Tph G G Kac A P R],peptide microarray binding signal,"[1]; peptide region: H3 5-17, peptide modifications: H3T11ph H3K14ac, binder concentration: 50 nM",0.00514 ± 0.00023
same,peptide microarray binding signal,"[1]; peptide region: H3 5-17, peptide modifications: H3T11ph H3K14ac, binder concentration: 500 nM",0.015 ± 0.0014
same,peptide microarray binding signal,"[2]; peptide region: H3 5-17, peptide modifications: H3T11ph H3K14ac, binder concentration: 10 nM",0.00597 ± 0.00044
same,peptide microarray binding signal,"[2]; peptide region: H3 5-17, peptide modifications: H3T11ph H3K14ac, binder concentration: 100 nM",0.0333 ± 0.0053
same,peptide microarray binding signal,[3]; [11],0.000868 ± 6.7e-05
same,peptide microarray binding signal,[3]; [12],0.000685 ± 1.9e-05
same,peptide microarray binding signal,[4]; [11],0.00394 ± 0.0008
same,peptide microarray binding signal,[4]; [12],0.00156 ± 3e-05
QTARKSTGGKAPR [H3 5-17 Q T A R K S Tph G G Kme A P R],peptide microarray binding signal,"[1]; peptide region: H3 5-17, peptide modifications: H3T11ph H3K14me1, binder concentration: 50 nM",0.00301 ± 0.00011
same,peptide microarray binding signal,"[1]; peptide region: H3 5-17, peptide modifications: H3T11ph H3K14me1, binder concentration: 500 nM",0.00562 ± 0.00013
same,peptide microarray binding signal,"[2]; peptide region: H3 5-17, peptide modifications: H3T11ph H3K14me1, binder concentration: 10 nM",0.00466 ± 0.00013
same,peptide microarray binding signal,"[2]; peptide region: H3 5-17, peptide modifications: H3T11ph H3K14me1, binder concentration: 100 nM",0.00496 ± 0.00066
same,peptide microarray binding signal,[3]; [13],0.00106 ± 2.3e-05
same,peptide microarray binding signal,[3]; [14],0.0012 ± 3.2e-05
same,peptide microarray binding signal,[4]; [13],0.00112 ± 2.3e-05
same,peptide microarray binding signal,[4]; [14],0.000807
QTARKSTGGKAPR [H3 5-17 Q T A R K S Tph G G Kme2 A P R],peptide microarray binding signal,"[1]; peptide region: H3 5-17, peptide modifications: H3T11ph H3K14me2, binder concentration: 50 nM",0.00216 ± 8e-05
same,peptide microarray binding signal,"[1]; peptide region: H3 5-17, peptide modifications: H3T11ph H3K14me2, binder concentration: 500 nM",0.00505 ± 0.00083
same,peptide microarray binding signal,"[2]; peptide region: H3 5-17, peptide modifications: H3T11ph H3K14me2, binder concentration: 10 nM",0.00239 ± 0.00024
same,peptide microarray binding signal,"[2]; peptide region: H3 5-17, peptide modifications: H3T11ph H3K14me2, binder concentration: 100 nM",0.00213 ± 0.00021
same,peptide microarray binding signal,[3]; [15],0.00496 ± 0.0019
same,peptide microarray binding signal,[3]; [16],0.00605 ± 0.0024
same,peptide microarray binding signal,[4]; [15],0.00177 ± 0.00016
same,peptide microarray binding signal,[4]; [16],0.00248 ± 0.00058
QTARKSTGGKAPR [H3 5-17 Q T A R K S Tph G G Kme3 A P R],peptide microarray binding signal,"[1]; peptide region: H3 5-17, peptide modifications: H3T11ph H3K14me3, binder concentration: 50 nM",0.00257 ± 7.4e-05
same,peptide microarray binding signal,"[1]; peptide region: H3 5-17, peptide modifications: H3T11ph H3K14me3, binder concentration: 500 nM",0.00829 ± 0.00052
same,peptide microarray binding signal,"[2]; peptide region: H3 5-17, peptide modifications: H3T11ph H3K14me3, binder concentration: 10 nM",0.00418 ± 0.00034
same,peptide microarray binding signal,"[2]; peptide region: H3 5-17, peptide modifications: H3T11ph H3K14me3, binder concentration: 100 nM",0.00857 ± 0.0014
same,peptide microarray binding signal,[3]; [17],0.00848 ± 0.002
same,peptide microarray binding signal,[3]; [18],0.00582 ± 0.0016
same,peptide microarray binding signal,[4]; [17],0.0639 ± 0.0075
same,peptide microarray binding signal,[4]; [18],0.0181 ± 0.0023
QTARKSTGGKAPR [H3 5-17 Q T A R K S Tph G G K A P R],peptide microarray binding signal,"[1]; peptide region: H3 5-17, peptide modifications: H3T11ph, binder concentration: 50 nM",0.0138 ± 0.005
same,peptide microarray binding signal,"[1]; peptide region: H3 5-17, peptide modifications: H3T11ph, binder concentration: 500 nM",0.014 ± 0.0037
same,peptide microarray binding signal,"[2]; peptide region: H3 5-17, peptide modifications: H3T11ph, binder concentration: 10 nM",0.0156 ± 0.0015
same,peptide microarray binding signal,"[2]; peptide region: H3 5-17, peptide modifications: H3T11ph, binder concentration: 100 nM",0.0409 ± 0.0057
same,peptide microarray binding signal,[3]; [19],0.0044 ± 0.0008
same,peptide microarray binding signal,[3]; [20],0.00553 ± 0.00047
same,peptide microarray binding signal,[4]; [19],0.00195 ± 7.3e-05
same,peptide microarray binding signal,[4]; [20],0.00254 ± 0.00012
TGGKAPRKQLATK [H3 11-23 T G G K A P R K Q L A T K],peptide microarray binding signal,"[1]; peptide region: H3 11-23, binder concentration: 50 nM",0.00481 ± 0.00041
same,peptide microarray binding signal,"[1]; peptide region: H3 11-23, binder concentration: 500 nM",0.0154 ± 0.0015
same,peptide microarray binding signal,"[2]; peptide region: H3 11-23, binder concentration: 10 nM",0.00615 ± 0.00031
same,peptide microarray binding signal,"[2]; peptide region: H3 11-23, binder concentration: 100 nM",0.0175 ± 0.0019
same,peptide microarray binding signal,[3]; [21],0.000849 ± 5.7e-05
same,peptide microarray binding signal,[3]; [22],0.00097 ± 0.00013
same,peptide microarray binding signal,[4]; [21],0.00172 ± 0.00025
same,peptide microarray binding signal,[4]; [22],0.00138 ± 0.00011
TGGKAPRKQLATK [H3 11-23 T G G Kac A P R Kac Q L A T K],peptide microarray binding signal,"[1]; peptide region: H3 11-23, peptide modifications: H3K14ac H3K18ac, binder concentration: 50 nM",0.00511 ± 0.00036
same,peptide microarray binding signal,"[1]; peptide region: H3 11-23, peptide modifications: H3K14ac H3K18ac, binder concentration: 500 nM",0.013 ± 0.00068
same,peptide microarray binding signal,"[2]; peptide region: H3 11-23, peptide modifications: H3K14ac H3K18ac, binder concentration: 10 nM",0.00913 ± 0.0004
same,peptide microarray binding signal,"[2]; peptide region: H3 11-23, peptide modifications: H3K14ac H3K18ac, binder concentration: 100 nM",0.0128 ± 0.00072
same,peptide microarray binding signal,[3]; [23],0.00445 ± 0.00038
same,peptide microarray binding signal,[3]; [24],0.00896 ± 0.0029
same,peptide microarray binding signal,[4]; [23],0.00139 ± 6.5e-05
same,peptide microarray binding signal,[4]; [24],0.00115 ± 2e-05
